Screening data as filed in PubChem BioAssay.
KB-V1 MDR tox – KB-V1 MDR subline cytotoxicity; Potency, µM (titrated, usually from 46.1 µM), usual class: cytotoxic; KB-V1 MDR cells viability, CellTiter-Glo, 72 h; 3.4% of 400,000 active; also: % is scaled to controls: 0 for no effect and ±100 for the full control effect; nearly all actives have a fitted effect of over 60% in size
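Following 72 h at 37 degrees C with compound, KB-V1 cell viability was read by CellTiter-Glo luminescence, medium being phenol-red-free DMEM plus 10% FBS; concentration-response parameters came from normalized, curve-fitted qHTS data.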
HT1080-NT tox – kills 2HG-producing HT-1080-NT fibrosarcoma cells; HT-1080-NT fibrosarcoma viability, CellTiter-Glo ATP luminescence, 48 h; Potency, µM (top dose mostly 46.1 µM), for inactives: at the highest dose activity, negative = less viability, hits mostly cytotoxic; 1.6% of 360,000 active; AID 686970;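 also: NT is the 2HG producing partner of a matched IDH1 knockdown line; 0% = DMSO-treated cells and -100% = media-only wells without cells; nearly all actives have a fitted effect of over 55% in size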
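Luminescent CellTiter-Glo readout after 48 hours of compound exposure at 37 degrees C defined viability of HT-1080-NT cells. Activity was normalized to DMSO wells and cell-free media wells; concentration-response curves were fitted and assigned curve classes.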
TGFb inhibitor – inhibitors of TGF-b signaling; HepG2 CAGA-GFP TGF-b/SMAD3 reporter, GFP fluorescence, 18 h; TGF-beta stimulated, 500 pg/mL final; Potency, µM (highest dose often 46.1 µM), without a hit: top-dose activity, negative = inhibition, most hits filed as inhibitors; 1.2% of 410,000 active; AID 588855; also: % is scaled to controls: 0 for no effect and ±100 for the full control effect; nearly all actives have a fitted effect of over 65% in size
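Inhibition was scored as loss of TGF-beta-induced (500 pg/mL final, 18 hours, 37 degrees C) GFP in HEPG2 cells carrying a CAGA-GFP reporter, in DMEM with 1% FBS. Well GFP was summed per cell; Activity was normalised to unstimulated and stimulated DMSO wells, then concentration-response fitting.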
KB-3-1 cytotox – KB-3-1 parental cell cytotoxicity; KB-3-1 viability, CellTiter-Glo ATP luminescence, 72 h; Potency, µM (top dose mostly 46.1 µM), hits mostly cytotoxic; 1.4% of 400,000 active; also: % is scaled to controls: 0 for no effect and ±100 for the full control effect; nearly all actives have a fitted effect of over 60% in size
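Luminescent ATP read-out (CellTiter-Glo) measures survival of drug-naive KB-3-1 cells after 72 h compound exposure at 37 °C. Titration series was screened from lowest to highest concentration, with DMSO vehicle plates as background controls.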
HepG2 tox – HepG2 cytotoxicity, counter-screen for TGF-b inhibitors. Potency, µM (top dose mostly 46.1 µM), for the others: at the highest dose activity change, negative = cytotoxicity, most hits filed as cytotoxic. 0.76% of 410,000 active. HepG2 CAGA-GFP viability, ATP luminescence, 18 h
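HepG2 CAGA-GFP cells (1000/well, DMEM with 1% FBS) received compound, then TGF-beta at 500 pg/mL final, and were incubated 18 hours at 37 degrees C. Viability was read by CellTiter-Glo luminescence. Media-only wells were set as complete cell-killing and DMSO as no toxicity.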
HT1080 IDH1KD tx – HT-1080 IDH1 knockdown cell toxicity (counter line). AID 686971. Potency, µM (highest dose often 46.1 µM), for the others: top-dose activity, negative = toxicity, actives largely listed as cytotoxic. 2% of 360,000 active. HT-1080 IDH1 knockdown viability, ATP luminescence, 48 h;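 also: 0% = DMSO wells and -100% = cell-free medium wells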
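IDH1KD HT-1080 cells, 750/well, RPMI + 5% FBS; compound pinned after 2 h settling; 48 h, 37 °C; CellTiter-Glo luminescence; % activity normalised to DMSO and no-cell wells; curves fitted, classed by r2 and efficacy.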
Active calls of the source: *; i = inactive; ? = inconclusive; / = no result given; [ ] = another dose, or the depositor's remark. Shown are actives, neighbours in structure and some others; about 6.6% of the full set was active somewhere. Calls follow the shape of the dose curve; as a rule, active = well fitted curve in the direction sought with a large enough effect; inconclusive = small, poorly fitted or top-dose-only effect, or another doubt; inactive = no such curve, though single readings can be large; an effect the other way counts as inactive or inconclusive. Potency is read from the fitted curve at half-maximal effect.

SMILES	KB-V1 MDR tox	HT1080-NT tox	TGFb inhibitor	KB-3-1 cytotox	HepG2 tox	HT1080 IDH1KD tx
CCC(C)NC(=O)Cn1ccc2cc(S(=O)(=O)N3CCCCC3)ccc21 (centres undefined)	/	/	-8%	/	-6%	/
O=C(NCCC1=CCCCC1)C1CCN(S(=O)(=O)c2ccc(Br)s2)CC1	16µM*	5%	-27%	i	-36%	4%
NC(=O)c1c(NC(=O)c2ccco2)sc2c1CCCC2	i	/	/	i	/	/
CCC1CN(C(=O)N2CCC(C(=O)N3CCN(c4cc(C)ccc4C)CC3)CC2)c2ccccc2O1 (centres undefined)	/	/	10µM*	/	-73%	/
C[C@H](c1ccccc1)N1C[C@H](COCc2ccccc2)Oc2cc(N3CC[C@@H](O)C3)ccc2S1(=O)=O	23µM*	?	/	i	/	?
CNS(=O)(=O)c1cccc(C(=O)OCC(=O)c2cc(C)n(-c3ccc4c(c3)OCO4)c2C)c1	?	-5%	-7%	?	9%	-10%
CC/C(=N\NC(=O)c1c[nH]c2ccccc12)c1cccs1	16µM*	-6%	-3%	i	-8%	-7%
CCN(CC)/[N+]([O-])=N/Oc1cc(O/N=[N+](\[O-])N(C)C)c([N+](=O)[O-])cc1[N+](=O)[O-]	/	/	6.3µM*	/	10µM*	/
CCOC(=O)Cn1c(=O)oc2cc(S(=O)(=O)N3CCN(c4ccccc4OC)CC3)ccc21	?	/	-24%	i	-3%	/
Cc1ccc(OCCn2cc(C=O)c3ccccc32)cc1	i	1%	11µM*	i	-14%	1%
COc1ccc2[nH]c(C)c(C(=O)CN(C)CC(OC)OC)c2c1	i	/	?	i	-52%	/
COc1ccc(C2NCCc3c2[nH]c2ccccc32)cc1COc1ccc(F)cc1 (centres undefined)	?	?	?	?	11µM*	?
O=S(=O)(c1ccccc1)N1CCN(Cc2ccccc2)CC1	?	5%	16%	?	5%	5%
COc1cccc(NC(=O)c2c(N3CCCC3=O)c3cc(C)ccc3n2C)c1	?	/	-3%	i	-28%	/
CCOC(=O)CCCc1ccc(/C(C)=N/NC(=S)NC)cc1	i	6%	-9%	i	-9%	7%
O=C1NC2=C(CCc3ccccc32)C(c2ccc(Br)cc2)N1 (centres undefined)	21µM*	-2%	?	i	-17%	-8%
Cc1ccc(C)c(-c2ccc(=O)n(C(C)C(=O)Nc3ccccc3C(F)(F)F)n2)c1 (centres undefined)	i	/	-29%	i	-19%	/
COc1ccccc1NCC(=O)N/N=C/c1c(O)ccc2ccccc12	i	15µM*	-1%	?	-48%	10µM*
COc1ccc(N2CCN(C(=O)CSc3nc4nc(C)cc(C)n4n3)CC2)cc1	21µM*	-1%	25%	i	12%	-9%
Cc1cc(C)c2sc(N(CCCN(C)C)C(=O)c3ccc(S(=O)(=O)N4CCCc5ccccc54)cc3)nc2c1	?	18µM*	?	?	-122%	?
COc1ccc(C2C3=C(CC(C)(C)CC3=O)Oc3ncn(Cc4ccccc4)c(=N)c32)cc1 (centres undefined)	3.3µM*	?	-27%	i	-2%	?
Cc1ccc(-c2nc3ccccn3c2C=O)cc1	?	-11%	-11%	i	7%	-5%
CCCc1cc(=O)[nH]c(SCC(=O)N2CCCCCC2)n1	?	-13%[9.24 µM]	7%	i	-2%	2%
COc1ccccc1Cc1c(-c2ccc(C)cc2)nc2ccc(Cl)cn12	?	-20%	-47%	i	0%	-18%
COc1ccc(C)cc1-n1nnc(C(=O)Nc2cccc(SC)c2)c1C	i	/	-1%	i	-20%	/
SMILES	KB-V1 MDR tox	HT1080-NT tox	TGFb inhibitor	KB-3-1 cytotox	HepG2 tox	HT1080 IDH1KD tx
CN(C)c1ccc(/C=C/c2nccc3ccccc23)cc1	i	/	72%	i	-52%	/
O=C(NCc1cccnc1)C1Cc2c(-c3ccc(Cl)cc3)ccnc2O1 (centres undefined)	i	5.8µM*	13%	?	-13%	18µM*
Cc1sc2ncnc(NCc3ccccc3)c2c1C	?	-29%	11%	23µM*	-45%	-25%
COc1ccccc1-c1cc(C(=O)N/N=C/c2sccc2C)c2ccccc2n1	i	-21%	-14%	?	-8%	-19%
O=C(NCc1ccc2c(c1)CCN2C(=O)c1ccc(F)cc1)c1ccc(Br)o1	2.6µM*	/	40%	?	2%	/
COc1ccc(CNC(=O)c2cc(-c3ccc(C)c(C)c3)n[nH]2)cc1	i	/	?	i	-34%	/
Cc1cccnc1NC(=S)NC(=O)c1cccs1	i	6.3µM*	?	i	-4%	7.1µM*
O=c1c2ccccc2sc2ccccc12	?	1%	2%	?	2%	7%
CCOc1cc(CNC(=O)c2ccc3nc(C(C)C)oc3c2)cc(OCC)c1OCC	i	/	3%	i	0%	/
Cc1ccc(-n2c(C)cc(C(=O)COc3c(CO)cc(F)cc3CO)c2C)cc1C	7.3µM*	0%	?	i	2%	-4%
COc1ccc(-c2nc(C#N)c(N3CCCCC3)o2)cc1	i	8%	3%	i	-29%	-1%
O=[N+]([O-])c1ccc2c(c1)C=CC2	i	/	-3%	i	9%	/
Cc1c(C(=O)OC2CCCC2)[nH]c2c1C(=O)CC(c1ccco1)C2 (centres undefined)	0.58µM*	0.52µM*	?	0.52µM*	-35%	1.3µM*
O=C(O)c1ccc(NC2=C(Cl)C(=O)c3ccccc3C2=O)cc1	i	-10%	?	?	-23%	-16%
Cn1ncc2c(O/N=C(\N)c3ccc(C(C)(C)C)cc3)ncnc21	13µM*	18µM*	?	?	-100%	6.5µM*
Cc1ccc(Nc2nc(N)nc(CSC(=S)N3CCOCC3)n2)c(C)c1	8.2µM*	0%	-18%	i	-2%	-7%
COc1ccc(NC(=O)CC(=O)Nc2ccc(OC)cc2OC)c(OC)c1	21µM*	6%	-3%	i	2%	7%
Cc1ccc(/C=C2\CCCC3=C2NC(=S)NC3c2ccc(C)cc2)cc1 (centres undefined)	16µM*	2%	?	?	-16%	-7%
CC(=O)c1sc(-c2ccc(F)cc2)cc1NS(=O)(=O)c1ccc(C)cc1	?	8%	0%	i	4%	0%
